High-throughput results as filed in PubChem BioAssay.
Shown are actives, neighbours in structure and some others; about 10% of the full set was active somewhere.
BAZ2B block: blocks human BAZ2B | AlphaScreen BAZ2B-H3K14Ac peptide displacement | 360,000 tested, 4.4% active | Potency, µM (series often up to 114 µM), inactives show at the top dose activity change, negative = inhibition, actives largely listed as inhibitors | Q9UIF8; further: potency means the concentration at half of the fitted maximal effect; on the % scale 0 is the no-effect control and ±100 the full control effect; nearly all actives have a fitted effect of over 60% in size
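AlphaScreen displacement: compounds (up to 110uM) incubated 30 min at room temperature with a preformed 50 nM BAZ2B/50 nM biotinylated H3K14Ac peptide complex in PBS pH 7.4 with Tween-20. Donor and acceptor beads at 10 ug/mL final added, 20 min light-protected before reading.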
HP1b binding inh: inhibitors of HP1-beta chromodomain binding to methylated histone tails; P83916; AlphaScreen HP1-beta / biotin-H3K9me3 peptide binding; Potency, µM (doses to about 114 µM), inactives show at the highest dose activity change, negative = inhibition, actives largely listed as inhibitors; 390,000 tested, 0.56% active; AID 540317; further: potency means the concentration at half of the fitted maximal effect; nearly all actives have a fitted effect of over 70% in size
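HP1-beta protein (50 nM final) preincubated 30 min at room temperature with biotinylated H3(1-18)K9me3 peptide (50 nM) in PBS pH 7.4, 0.01% Tween-20, then compound added for 30 min. AlphaScreen streptavidin donor/nickel chelate acceptor beads (10 ug/mL final), 30 min dark, luminescence read.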
Six1-Eya2 blk: inhibitors of human Six1/Eya2 interaction. Q15475+O00167. AlphaScreen GST-Six1/His-Eya2 binding, biochemical; hits give low values. activity change, % (no concentration beside the values). 360,000 tested, 0.56% active; in the data active means activity change below about -65%; inconclusive means mostly about -30% to -63%; further: on the % scale 0 is the no-effect control and ±100 the full control effect
Target sequence (O00167 whole entry, looked up): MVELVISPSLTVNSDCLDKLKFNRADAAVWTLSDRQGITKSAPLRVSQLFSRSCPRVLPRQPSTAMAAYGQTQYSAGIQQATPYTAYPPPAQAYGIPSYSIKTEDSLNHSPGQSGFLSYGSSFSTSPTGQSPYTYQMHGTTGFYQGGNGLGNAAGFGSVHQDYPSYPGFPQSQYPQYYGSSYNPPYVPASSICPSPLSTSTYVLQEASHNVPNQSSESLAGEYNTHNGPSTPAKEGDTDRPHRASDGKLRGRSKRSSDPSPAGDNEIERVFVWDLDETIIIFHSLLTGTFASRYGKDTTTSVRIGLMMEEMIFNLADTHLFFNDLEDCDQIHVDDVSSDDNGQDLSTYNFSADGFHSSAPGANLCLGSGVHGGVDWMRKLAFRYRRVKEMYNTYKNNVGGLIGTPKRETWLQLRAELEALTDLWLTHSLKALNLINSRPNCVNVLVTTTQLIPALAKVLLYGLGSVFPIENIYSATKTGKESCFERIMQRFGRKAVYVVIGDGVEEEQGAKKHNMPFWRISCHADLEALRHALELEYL
Target sequence (Q15475 whole entry, looked up): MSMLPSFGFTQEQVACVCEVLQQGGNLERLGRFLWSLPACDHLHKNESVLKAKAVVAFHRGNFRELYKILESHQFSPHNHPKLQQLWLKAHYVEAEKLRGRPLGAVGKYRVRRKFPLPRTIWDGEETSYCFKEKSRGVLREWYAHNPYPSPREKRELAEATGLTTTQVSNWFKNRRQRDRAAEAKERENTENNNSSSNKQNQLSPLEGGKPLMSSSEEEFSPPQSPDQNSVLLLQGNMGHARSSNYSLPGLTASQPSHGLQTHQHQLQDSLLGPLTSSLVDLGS
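AlphaScreen luminescence read after one hour at 37 °C in darkness. Pin-transferred compounds met GST-Six1 and His-Eya2 protein (5X stock 250 nM/500 nM) plus glutathione donor and Ni-chelate acceptor beads (5X, 50 ug/mL).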
JMJD2A Tudor: JMJD2A Tudor domain (human) inhibition; O75164; AlphaScreen JMJD2A-Tudor / H3K4me3 peptide binding; Potency, µM (titrated, usually from 114 µM), for the others: at the top dose activity change, negative = inhibition, actives largely listed as inhibitors; 390,000 tested, 4.4% active; AID 504339; further: potency means the concentration at half of the fitted maximal effect; on the % scale 0 is the no-effect control and ±100 the full control effect; nearly all actives have a fitted effect of over 50% in size
G9a inh: blocks human histone lysine methyltransferase G9a | G9a H3K9 monomethylation, AlphaScreen, 2 h | 350,000 tested, 8.8% active | Q96KQ7 | Potency, µM (doses to about 102 µM), inactives show at the top dose activity, negative = inhibition, most hits filed as inhibitors; further: potency means the concentration at half of the fitted maximal effect; on the % scale 0 is the no-effect control and ±100 the full control effect; nearly all actives have a fitted effect of over 75% in size
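Methyltransferase reactions run at room temperature for 2 h (20 nM enzyme, 500 nM biotin-H3K9 peptide, 20 uM SAM) after a 15 min compound preincubation; product detected by AlphaScreen beads and anti-H3K9me1 antibody.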
CtBP-E1A blk: blocks the CtBP interaction with E1A; 340,000 tested, 0.49% active; AlphaScreen GST-E1A/His-CtBP binding, 1536-well; hits give low values; AID 651724; activity change, % (no concentration beside the values); in the data active means activity change below about -65%; inconclusive means mostly about -30% to -63%; further: on the % scale 0 is the no-effect control and ±100 the full control effect
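Protein mix (5X: 125 nM each GST-E1A, His-CtBP) was incubated with pinned compound 2 h at 37 deg C in dark, in 50 mM Tris pH 8.0 buffer with 300 mM NaCl. Glutathione donor and nickel acceptor beads followed; AlphaScreen signal read after 1 h.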
An asterisk follows results filed as active; ? = inconclusive; nt = not tested or not shown; [ ] = dose if it differs, or a comment. Unless noted, the call rests on the fitted dose curve; in most records, active means well fitted inhibition curve with a large enough effect; inconclusive means small, poorly fitted or top-dose-only effect; inactive means no such curve, though single readings can be large or run the other way.

SMILES | BAZ2B block | HP1b binding inh | Six1-Eya2 blk | JMJD2A Tudor | G9a inh | CtBP-E1A blk
CC(C)(C)C1CCC(=NNC(=S)NCc2ccccc2)CC1 (centres undefined) | ? | 29.6% | -7.1 | ? | 8.91µM* | -12.8
N/C(=N\OS(=O)(=O)c1ccc2ccccc2c1)c1ccncc1 | 1.5% | ? | 1.3 | 2.3% | 20µM* | -0.7
O=C(c1c(F)cccc1F)N(Cc1ccccn1)C1CC1 | 79.4µM* | 17.4% | 5.7 | -3.1%[11.4 µM] | ? | -1.8
COc1ccc(NC(=O)CSc2nnc(NC(=O)NC3CCCCC3)s2)cc1OC | -1.6% | 25.1% | nt | -6.2% | -1.8%[59 µM] | nt
C[C@@H]1CN([C@@H](C)CO)C(=O)CCCn2nncc2CO[C@@H]1CN(C)S(=O)(=O)c1cccc(C#N)c1 | nt | nt | 29.1 | nt | nt | -12.7
O=c1c(C=Nc2ccc(Cl)cc2)c[nH]n1-c1cccc(Cl)n1 | -6.0% | 18.3% | 0.3 | 25.1µM* | -17.3%[12.7 µM] | -6.8
CCOc1ccc(CC(=O)Nc2ccc3c(c2)N(C)C(=O)c2ccccc2S3)cc1OCC | -17.1% | 17.0% | nt | -33.3% | 1.4%[59 µM] | nt
CC1CCN(S(=O)(=O)c2ccc(C(=O)Nc3nc4ccc(F)cc4s3)cc2)CC1 | 5.5% | 20.9%[57 µM] | nt | -5.8% | -0.1%[59 µM] | nt
CCCN1CCN(CC2=C(C(=O)OCC)C(c3ccc(OC(C)C)cc3)NC(=O)N2)CC1 (centres undefined) | nt | 27.0% | nt | -14.3% | -33.9%[59 µM] | nt
Cc1cccc(C(=O)c2c(N)sc3c2CCCC3)c1 | -35.9% | -29.6% | -2.7 | ? | 31.6µM* | -11.7
O=C(CSc1ncc(-c2ccc(Cl)cc2)[nH]1)Nc1ccccc1F | -19.9% | 17.6% | nt | -2.4% | 10µM* | nt
CCCN1C(=O)/C(=C/c2ccc(C)s2)SC1=Nc1ccc(OC)cc1 | ? | -18.2% | -12.6 | ? | -48.8% | -6.5
O=C(CN1CCN(c2ccc(O)cc2)CC1)Nc1cc(S(=O)(=O)N2CCCCC2)ccc1Cl | nt | 50.1µM* | -10.8 | ? | 7.94µM* | 0.0
Cc1ccc(S(=O)(=O)c2nnn3c2nc(N2CCCC2)c2sccc23)cc1 | -17.0% | 23.0% | nt | 2.6% | 5.5%[59 µM] | nt
O=C(OCC#CCSc1nnc(-c2cccc3ccccc23)o1)c1ccc(C(F)(F)F)cc1 | nt | nt | nt | 7.5% | nt | nt
ClCc1csc(N/N=C/c2cccs2)n1 | -34.7% | nt | nt | nt | ? | nt
O=C(C[n+]1cccc2ccccc21)c1ccc(Br)cc1 | -26.2% | 16.8% | 6.0 | -8.9% | 7.1% | nt
CN(Cc1ccccc1)C(=O)COC(=O)c1cc(S(=O)(=O)N(C)C)ccc1N1CCCC1 | -18.8% | 21.9% | -6.3 | -11.9% | 50.1µM* | 1.5
Cc1ccc(NC(=O)CN(C)C(=O)c2ccc(S(=O)(=O)N(C)c3ccccc3)cc2)cc1 | -8.7% | 24.5% | -0.6 | -6.2% | 56.2µM* | 0.0
COc1ccc(C(=O)Nc2ccc(S(=O)(=O)NC(C)=O)cc2)cc1[N+](=O)[O-] | -14.9% | 29.3% | -8.1 | -17.6% | 50.1µM* | -2.6
Cc1ccc2c(c1)c1c3n2CCN(C(=O)Cn2c(-c4ccccc4)noc2=O)C3CCC1 (centres undefined) | 6.8% | -3.8% | -19.9 | -34.5% | -11.0% | -23.3
O=C(Cc1ccccc1[N+](=O)[O-])OCc1cccc([N+](=O)[O-])c1 | -38.7% | nt | nt | nt | -36.4% | nt
O=C(C[C@H]1C[C@H](C(=O)N2CCCCC2)[C@@]2(CCc3ccccc3)c3[nH]c4ccc(Cl)cc4c3CCN2C1=O)NCCCn1ccnc1 | nt | -23.4% | -27.5 | 35.5µM* | nt | -21.9
COc1ccc(-c2nn3c(C4CCCCC4)nnc3s2)cc1OC | 23.5% | ? | -0.5 | -19.5% | 10µM* | -17.3
